High-throughput results from PubChem BioAssay.
The list is not random: actives were taken first. Their share in the collection is about 5.4%.
AHR activator – activates the human aryl hydrocarbon receptor | 320,000 compounds, 2.5% hits | activation, % at 5 µM | P35869 | AHR-responsive luciferase reporter cells, luminescence; in the data active = activation above about 47%;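 note: 0% = vehicle wells and 100% = reference agonist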
FXN GAA850 act – activators of GAA850 frataxin (FXN) promoter; HEK293 lucGAA850 FXN promoter luciferase reporter, 24 h; percent of 10 µM SAHA response; AID 540364; 360,000 compounds, 0.56% hits; activation, % at 6 µM;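 active = activation above the average of all compounds screened plus 3 SD, cutoff fixed separately per campaign, cut at about 7.5% in these data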;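 note: 0% = DMSO wells and 100% = 10 µM SAHA wells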
HSF1 activator – increases HSF-1 driven luciferase reporter signal; AID 504408; 300,000 compounds, 1.7% hits; NIH3T3-HGL HSF-1 luciferase reporter, MG132, 8 h; 100% = twice DMSO control signal; activation, % at 9 µM;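 active = mean replicate activation of at least 50% with a set share of replicates each reaching 50%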;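 note: 0% = median of the neutral control wells and 100% = twice that signal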
DAX1 inh – inhibitors of human orphan nuclear receptor DAX1 (NR0B1); P51843; HEK293 Gal4-DAX1 luciferase reporter, luminescence; inhibition, % at 6.75 µM; 340,000 compounds, 0.99% hits; AID 504766;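 active = inhibition above the mean over all tested compounds plus 3 SD, cut at about 4.2% in these data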;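 note: 0% = DAX1-transfected cells with DMSO and 100% = empty-vector control cells with DMSO; inhibition shows as a rise in luminescence from relieved DAX1 repression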
HSF1 inhib – HSF1 inhibition; NIH3T3-HGL HSE-luciferase, MG132-induced, luminescence 8 h; hits give low values; AID 2098; activity change, negative = inhibition, % at 7.5 µM (by protocol); 300,000 compounds, 0.77% hits;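 active = more than half of replicate wells show activity change below -50%, luminescence cut by over half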;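 note: luciferase reports HSF-1 transcriptional activity via heat shock element; 0% = median of DMSO wells and -100% = zero luminescence signal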
* = called active by the depositor; · = not tested or not shown.

SMILES	AHR activator	FXN GAA850 act	HSF1 activator	DAX1 inh	HSF1 inhib
O=C(CCl)N(C/C=C/c1ccccc1)c1ccc2c(c1)OCCO2	13	-12	-79	-2	-77*
N/C(=N\OC(=O)COc1cc(Cl)c(Cl)cc1Cl)c1ccccn1	1	5	93*	·	40
Cc1c(C(=O)Nc2ccc3c(c2)OCCO3)cnn1C	-2	-8	-65	0	-61*
CN(C)Cc1c(-c2ccc(Cl)cc2)nc2ccccn12	8	4	49	5.4*	20
COc1ccc(NC(=O)Nc2cccc(F)c2)c(OC)c1	-3	1	11	1	2
Cc1ccnc(NC(=O)c2cc3cc(F)ccc3s2)c1	13	4	72*	2	32
Cc1nn2c(-c3ccccc3)ccnc2c1Br	74*	5	14	2	6
CC(C)CCCN1C(N(C)C)=NC[C@@H]1C	1	1	·	3	·
Cc1noc(C)c1NC(=O)Nc1ccc2c(c1)CC(=O)N([C@@H](C)CO)C[C@@H](C)[C@@H](CN(C)C(=O)Nc1cccc3ccccc13)O2	3	0	·	1	·
CC(C)C[C@H](NC(=O)[C@H](Cc1ccccc1)n1c(=O)[nH]c2ccccc2c1=O)C(=O)N1CCC(C(=O)O)CC1	0	2	-10	0	2
CC(=O)Nc1ccc(NC(=O)c2sc(-c3ccccc3)nc2C)cc1	2	-2	11	1	0
CCOC(=O)C1CCCN(C(=O)CCn2nnnc2CN2CCOCC2)C1 (stereo not given)	6	0	-8	1	-1
CCOc1ccccc1OCCCC(=O)N1CCN(S(=O)(=O)c2ccc(C)cc2C)CC1	0	3	·	0	·
COCCNC(=O)C(c1ccc(F)cc1)N(C(=O)CCC(=O)Nc1ccccn1)c1cccc(C)c1 (stereo not given)	0	-1	13	0	8
O=C(Nc1cccnc1)c1cnn2cccnc12	-2	3	-2	1	-9
C/C(=N\Nc1cccc2cccnc12)c1ccccc1O	50*	3	54*	9.6*	30
CC(C)(C)c1csc(SCC(=O)Nc2ccc(Cl)cn2)n1	-2	0	2	0	0
Nc1cc(C(=O)c2cccs2)ccc1Cl	15	1	-12	2	3
COc1ccc(Cn2nnc3c(=O)[nH]c(C4CCN(S(=O)(=O)c5ccc(C)cc5)CC4)nc32)cc1	-1	-3	13	0	4
CN1CCN(c2ccc(Cl)cc2NC(=O)/C=C/c2ccc(F)cc2)CC1	2	0	-4	5.7*	-3
CCOC(=O)c1c(NC(=O)CN(C)C)sc(C(=O)N(CC)CC)c1C	9	0	-12	-1	3
COc1ccc(OCC(=O)Nc2ccccc2O)cc1	6	2	75*	3	34
Cc1ccc2oc(C(=O)N3CCC(O)(c4ccccc4)CC3)c(C)c2c1	3	2	5	3	7
Nc1c(Nc2ccccc2)c2ccccc2oc1=O	0	4	88*	0	82
COc1cccc(OC)c1OCCCNC1CCCC1	3	0	-1	0	-3
SMILES	AHR activator	FXN GAA850 act	HSF1 activator	DAX1 inh	HSF1 inhib
CCC1CCCCN1C(=O)c1sc2ncnc(N(CC)CC)c2c1C (stereo not given)	59*	0	12	0	7
CCN(CC)S(=O)(=O)c1ccc2c(c1)nc(SCC(=O)NC1CC1)n2-c1ccccc1OC	0	-1	56*	-1	16
COc1ccc(-c2nnc(SC(C)C(=O)Nc3cccc(Cl)c3)o2)cc1 (stereo not given)	15	3	109*	1	56
O=C(NNc1ncccc1Cl)c1c(Cl)cccc1Cl	-3	1	0	1	0
O=C(CSc1nc2ccccc2[nH]1)Nc1nc(-c2ccc(Br)cc2)cs1	48*	0	11	1	7
CCOc1ccccc1Nc1nc(-c2sc(NC(=O)c3cccc(Cl)c3)nc2C)cs1	64*	0	15	1	16
Cc1cc(C)c2c(c1)/C(=N/NS(=O)(=O)c1ccccc1)CCC2	3	0	-15	0	-5
O=C(Nc1ccc(Br)cc1)c1cccn1-c1ncc(C(F)(F)F)cc1Cl	62*	-4	12	1	4
Clc1ccccc1-c1nc(N/N=C/c2cccnc2)c2ccccc2n1	67*	0	4	-1	-4
